High-throughput results: PubChem, Corson Lab, School of Medicine, Indiana University
FECH block: inhibitors of human ferrochelatase, primary screen, biochemical, purified FECH, Ni-mesoporphyrin absorbance; hit rate 3.3% among 20,000; Ni-mesoporphyrin absorbance 550 nm; calls only at 10 µM (by protocol);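 active means enzyme reaction rate more than 3 SD below the solvent-only control wells on the same plate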;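 further: lower slope than DMSO wells means FECH inhibition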
Target sequence (P22830 whole entry, looked up): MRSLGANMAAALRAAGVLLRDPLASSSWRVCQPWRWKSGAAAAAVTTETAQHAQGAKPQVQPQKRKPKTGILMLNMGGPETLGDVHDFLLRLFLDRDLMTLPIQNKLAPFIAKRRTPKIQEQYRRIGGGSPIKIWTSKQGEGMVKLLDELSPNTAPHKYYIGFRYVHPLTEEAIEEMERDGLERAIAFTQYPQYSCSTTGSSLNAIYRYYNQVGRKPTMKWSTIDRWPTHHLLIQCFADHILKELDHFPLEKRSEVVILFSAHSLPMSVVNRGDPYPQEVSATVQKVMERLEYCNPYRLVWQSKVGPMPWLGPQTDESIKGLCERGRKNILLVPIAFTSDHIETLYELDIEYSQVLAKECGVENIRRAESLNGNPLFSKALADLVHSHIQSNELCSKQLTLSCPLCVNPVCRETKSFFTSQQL
Large screens that a line does not name were inactive. Many of the other results were omitted from the sample, so hits are more common in it than they were.

Cc1ccc(C)c(S(=O)(=O)NCCn2c(C(F)(F)F)nc3cccnc32)c1	none
Cn1ncc(Cl)c1C(=O)NC1CC(=O)N(Cc2cccc3ccccc23)C1 (configuration not stated)	none
CCCCOc1ccc(S(=O)(=O)N2CCN(c3nc(C)cc(N4CCCC4)n3)CC2)cc1	FECH block active
Cc1cccc(NS(=O)(=O)c2cc(C(=O)N3CCCC3)cs2)c1C	FECH block active
CC(C)NC(=O)c1nc[nH]c1C(=O)N1CCN(Cc2ccccc2)CC1	none
Cc1ccc(-n2ncc3c(-n4nc(C)cc4NC(=O)C4CCCC4)ncnc32)c(C)c1	FECH block active
CN1C[C@]23C=C[C@H](O2)[C@H](C(=O)NC2CCC(n4cnnc4)CC2)[C@@H]3C1=O (some centres not stated)	none
CCc1ccc(S(=O)(=O)NCc2nc3cccnc3n2CCOC)cc1	none
Cc1cccc2oc(CNC(=O)C(c3cccc(F)c3)N(C)C)nc12 (configuration not stated)	none
CC(C)NC(=O)c1ccccc1NC(=O)CN1c2ccc(C(C)C)cc2-c2ccccc2S1(=O)=O	none
Cc1nccn1CCC1CCCCN1C(=O)c1cccc(Cn2cccn2)c1 (configuration not stated)	none
Cc1cc(C)cc(NS(=O)(=O)c2cc(N3C(=O)CCS3(=O)=O)ccc2C)c1	none
CN(C1CCS(=O)(=O)C1)S(=O)(=O)c1ccc(N2C(=O)CCS2(=O)=O)cc1 (configuration not stated)	none
Cc1c(Cl)cccc1NCc1cc(=O)n2[nH]c(-c3ccc(C(C)(C)C)cc3)nc2n1	none
CC(=O)Nc1cccc(NC(=O)c2nc3ccccc3n(C)c2=O)c1	FECH block active
CC(C)c1cc(Nc2cccc(Cl)c2)n2nc(-c3cccnc3)nc2n1	none
CC1CCCCN1S(=O)(=O)c1cc(-c2ccc(=O)[nH]n2)ccc1Cl (configuration not stated)	none
O=C(CN1c2ccc(F)cc2-c2ccccc2S1(=O)=O)Nc1ccccc1Oc1ccccc1	FECH block active
CCc1cc(Sc2ccc(NC(=O)c3cccc(OC)c3)cc2)n2ncnc2n1	none
Cn1ncc2c(NCCNC(=O)c3cccnc3)nc(C(C)(C)C)nc21	none
O=c1c2c3c(sc2ncn1CCCn1ncc2ccccc21)CNCC3	none
Cc1cc(C)n2nc(N(C)S(=O)(=O)c3ccccc3)nc2n1	none
COc1ccc(NC(=O)CN2CCN(Cc3ccc(F)cc3Cl)S2(=O)=O)cc1Cl	FECH block active
Cc1n[nH]c(C)c1Cc1nncn1-c1cccc2ccccc12	none
O=C(CN1c2ccc(Br)cc2-c2ccccc2S1(=O)=O)NCCN1CCOCC1	none
CCc1ccc2c(c1)-c1ccccc1S(=O)(=O)N2CC(=O)Nc1ccc(F)cc1	FECH block active
COc1ccc(NCc2cc(=O)n3[nH]c(-c4ccc(C(C)(C)C)cc4)nc3n2)cc1	none
O=C(CN1c2ccc(F)cc2-c2ccccc2S1(=O)=O)Nc1ccccc1C(=O)N1CCCCC1	none
O=c1cc(CNc2ccccc2)nc2nc(NCc3ccc(F)cc3)[nH]n12	none
C=Cc1ccc(CN(c2nc3nc(C)cc(C)n3n2)S(=O)(=O)c2ccc(C)cc2)cc1	none
COc1ccc(NC(=O)Cc2csc(NC(=O)Nc3cccc(Cl)c3)n2)cc1	none
COc1ccc(C(=O)Nc2cc(C)nn2-c2ncnc3c2cnn3-c2cccc(C)c2C)c(OC)c1	none
O=C(CN1CCC(c2ccccc2C(=O)O)C1)NCc1ccccn1 (configuration not stated)	none
O=C(NC1CCCCC1)C1CCN(c2ccc(-c3ccc(F)cc3)nn2)CC1	none
COCc1nc2cccnc2n1C1CCN(S(=O)(=O)c2ccc(C)cc2)CC1	none
CSc1ccccc1NC(=O)CN1c2ccc(C(C)C)cc2-c2ccccc2S1(=O)=O	none
Cc1nc2sccn2c1C(=O)N(Cc1ccccn1)CC1CCCO1 (configuration not stated)	none
CCc1c(C)nc2ncnn2c1Sc1ccc(NC(=O)NCCc2ccccc2)cc1	FECH block active
Cc1nc2nc(C)c(NC(=O)Nc3cccc(Cl)c3)c(=O)n2[nH]1	none
O=c1cc(CNc2cccc(Cl)c2)nc2nc(NCc3ccc(F)cc3)[nH]n12	none
Cc1cnc(NCc2ccc(C(=O)N(C)C)o2)nc1N(C)C	none
Cc1cnc(NCCNC(=O)c2cccnc2)nc1N(C)C	FECH block active
CN(CCC(C)(C)O)Cc1cccc(Cl)c1F	FECH block active
Cc1ccc(NC(=O)CN2C(=O)CCc3cc(S(=O)(=O)N4CCCC4)ccc32)nc1	none
CCC(C)NC(=O)c1ccc(Cn2c(=O)c3cc(OC)c(OC)cc3n(CC(N)=O)c2=O)cc1 (configuration not stated)	none
CN(Cc1ccccc1)Cc1cc(=O)n2[nH]c(-c3ccc(C(C)(C)C)cc3)nc2n1	none
Cc1cccc(C)c1NC(=O)CN1CCN(Cc2ccccc2Cl)S1(=O)=O	none
CCn1cc(CN(C(=O)c2nccc3ccccc23)C(C)C)cn1	none
Cc1ccccc1NCc1cc(=O)n2[nH]c(-c3ccccc3C)nc2n1	FECH block active
CCc1[nH]c2c(CNC(=O)Nc3c(C)noc3C)cc(C)cc2c1C	none
CCOC(=O)CCNC(=O)N1CCCC1c1nc2ccc(F)cc2[nH]1 (configuration not stated)	none
COc1ccc(Cl)cc1S(=O)(=O)N1CCN(Cc2nc3cccnc3n2-c2ccccc2)CC1	none
CCCc1cnc(C)nc1N1CCCN(S(C)(=O)=O)CC1	none
Cc1nn(-c2cc(N3CCCC3)ncn2)c(C)c1CCC(=O)NC1CCCCCC1	none
COc1cncc(-c2cccnc2OC)c1	none
Cc1ccc(-c2noc(C3CCN(C(=O)CNC(=O)c4cccs4)CC3)n2)cc1	none
CCN(Cc1ncccc1C(=O)O)Cc1c(F)cccc1Cl	none
Cc1cc2c(cc1S(=O)(=O)N1CCCC1C(=O)N1CCc3ccccc31)OCC(=O)N2 (configuration not stated)	FECH block active
Cc1ccc(Cl)cc1NC(=O)CN1CCN(Cc2ccc(F)cc2Cl)S1(=O)=O	none
Fc1cccc(Nc2nc(NCCc3ccccc3)nc3c2cnn3-c2ccccc2)c1	none
Cc1cccc(C(=O)N2CCCC3(C=Cc4ccccc4O3)CC2)n1 (configuration not stated)	none
Cc1cc(C)cc(NC(=O)CN2CCN(Cc3ccc(F)cc3Cl)S2(=O)=O)c1	none
O=C(Nc1nc2n(n1)C(c1ccccc1Cl)C=C(c1ccccc1)N2)c1ccccc1 (configuration not stated)	none
O=c1cc(CN2CCCCC2)nc2nc(NCc3ccccc3)[nH]n12	none
Cc1ccc(C(=O)Nc2cc(C)nn2-c2ncnc3c2cnn3-c2cccc(Cl)c2)cc1	none
Cc1cc(C(F)(F)F)nc(CCNc2ncnc3c2CCNC3)n1	none
CCc1csc(CNC(=O)c2ccc(N[C@@H]3C[C@@H](CO)N(C)C3)nc2)n1	none
Cn1c(=O)c2sccc2n2c(CCC(=O)NCCc3ccc(S(N)(=O)=O)cc3)nnc12	none
Cc1cc(Nc2ccccc2)nc(Nc2ccc(NC(=O)CC(C)C)cc2)n1	none
CC(C)OCCCNC(=O)CN1c2ccc(Br)cc2-c2ccccc2S1(=O)=O	FECH block active
O=C(CN1CCN(Cc2ccc(F)cc2)S1(=O)=O)Nc1cccc(F)c1	none
COCCCNC(=O)CSCc1nc(-c2ccc(C)cc2)no1	none
O=C(CCNCc1ccc(Cl)cc1)Nc1cccc(F)c1	none
O=C(Nc1nc2n(n1)C(c1c(F)cccc1Cl)C=C(c1ccccc1)N2)c1ccccc1 (configuration not stated)	FECH block active
CC(C)OCCCNC(=O)c1ccc(CN2C(=O)CCn3nc(-c4ccccc4)cc32)cc1	none
Cc1nc(N2CCN(C3CCOCC3)CC2)cc(-n2cccn2)n1	none
